Source: ChEMBL document CHEMBL3988442, “University of Dundee, Small-Polar-MMV Screening Library” (2021)
For some of these results: Entries with a potency or affinity are not part of this list.

What was measured:
Set-up in all cases: scale not given: direction of the effect not stated beside the values
[1] = biological target: Protein translocase subunit SecA (Escherichia coli (strain K12)) (UniProt P10408); assay: Assay to Identify E. coli SecA ATPase Inhibitors; assay type: functional; settings: 30 µM
[2] = biological target: T1, Ubiquitin-activating enzyme e1, putative (Leishmania donovani (strain BPK282A1)) (UniProt E9BSI1); assay: Leishmania donovani Ubiquitin Activating Enzyme (LdE1); assay type: functional; settings: 30 µM
T1 sequence (whole entry): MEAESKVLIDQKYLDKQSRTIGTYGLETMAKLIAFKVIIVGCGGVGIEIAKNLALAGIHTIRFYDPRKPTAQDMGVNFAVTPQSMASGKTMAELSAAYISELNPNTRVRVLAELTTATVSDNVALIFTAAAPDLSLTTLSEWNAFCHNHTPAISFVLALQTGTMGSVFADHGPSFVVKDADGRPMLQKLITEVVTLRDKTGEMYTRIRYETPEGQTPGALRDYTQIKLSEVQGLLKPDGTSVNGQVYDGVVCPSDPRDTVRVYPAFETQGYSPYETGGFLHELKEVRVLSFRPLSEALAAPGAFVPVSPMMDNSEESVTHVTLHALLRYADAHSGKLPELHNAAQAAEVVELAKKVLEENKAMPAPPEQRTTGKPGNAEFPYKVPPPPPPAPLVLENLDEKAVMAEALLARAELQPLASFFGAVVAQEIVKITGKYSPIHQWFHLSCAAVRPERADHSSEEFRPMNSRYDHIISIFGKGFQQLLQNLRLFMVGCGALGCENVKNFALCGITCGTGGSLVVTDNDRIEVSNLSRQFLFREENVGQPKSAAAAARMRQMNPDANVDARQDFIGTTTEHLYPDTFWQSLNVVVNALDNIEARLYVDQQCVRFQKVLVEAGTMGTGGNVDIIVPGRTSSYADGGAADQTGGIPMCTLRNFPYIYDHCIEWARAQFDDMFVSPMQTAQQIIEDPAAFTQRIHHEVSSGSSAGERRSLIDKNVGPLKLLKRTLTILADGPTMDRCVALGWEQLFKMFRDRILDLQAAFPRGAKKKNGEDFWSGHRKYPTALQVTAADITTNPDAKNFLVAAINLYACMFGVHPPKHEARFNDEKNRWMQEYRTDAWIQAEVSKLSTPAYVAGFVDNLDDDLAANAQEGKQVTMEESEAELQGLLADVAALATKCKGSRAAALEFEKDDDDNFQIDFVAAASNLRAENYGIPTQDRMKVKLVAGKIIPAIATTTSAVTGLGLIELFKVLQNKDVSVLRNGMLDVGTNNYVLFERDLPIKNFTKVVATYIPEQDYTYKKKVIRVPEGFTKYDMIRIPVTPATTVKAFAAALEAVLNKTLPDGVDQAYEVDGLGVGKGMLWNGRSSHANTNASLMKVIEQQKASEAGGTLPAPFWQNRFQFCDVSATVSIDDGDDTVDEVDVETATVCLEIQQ

[3] = biological target: AMP-activated protein kinase, AMPK (Homo sapiens) (UniProt P54646+O43741+P54619+Q9UGJ0+Q9Y478+Q13131+Q9UGI9); assay: AMP-dependent Kinase enzyme assay. An in vitro enzyme assay that detects ADP turnover that is directly proportional to AMPK activity. This uses naive AMPK that is activated during the assay with MK-8722; assay type: functional; settings: 30 µM
[4] = biological target: Sialic acid-binding Ig-like lectin 9 (Homo sapiens) (UniProt Q9Y336); assay: Hs-Siglec9 ALPHAscreen SOP 20170721; settings: 10 µM
Trypanosoma cruzi = assay: Trypanosoma cruzi phosphomannomutase and mannose-1-phosphate guanylyltransferase assay; assay type: functional; settings: 10 µM
[5] = biological target: T2, Arginase-2, mitochondrial (Homo sapiens) (UniProt P78540); assay: in vitro enzyme assay to detect the production of urea directly proportional to the activity of Arginase II; assay type: functional; settings: 33.3 µM; further: in the data most compounds retested in dose-response had high values
T2 sequence (whole entry): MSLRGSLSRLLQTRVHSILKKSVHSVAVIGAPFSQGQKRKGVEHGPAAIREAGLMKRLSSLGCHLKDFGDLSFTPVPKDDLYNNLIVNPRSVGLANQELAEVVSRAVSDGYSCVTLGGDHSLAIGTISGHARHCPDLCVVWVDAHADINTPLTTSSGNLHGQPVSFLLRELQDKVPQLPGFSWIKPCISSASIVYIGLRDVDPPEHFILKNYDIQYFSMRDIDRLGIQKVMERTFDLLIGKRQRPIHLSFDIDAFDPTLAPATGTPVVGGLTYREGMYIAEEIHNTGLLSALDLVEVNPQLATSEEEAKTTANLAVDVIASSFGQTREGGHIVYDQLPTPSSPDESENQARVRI

[6] = biological target: T3, Proteasome subunit beta (Trypanosoma cruzi) (UniProt O96673); assay: Trypanosoma cruzi proteasome chymotrypsin-like activity (TcProtChymo) assay.; further: in the data most compounds retested in dose-response had high values; assay type: functional; settings: 9.37 µM
T3 sequence (whole entry): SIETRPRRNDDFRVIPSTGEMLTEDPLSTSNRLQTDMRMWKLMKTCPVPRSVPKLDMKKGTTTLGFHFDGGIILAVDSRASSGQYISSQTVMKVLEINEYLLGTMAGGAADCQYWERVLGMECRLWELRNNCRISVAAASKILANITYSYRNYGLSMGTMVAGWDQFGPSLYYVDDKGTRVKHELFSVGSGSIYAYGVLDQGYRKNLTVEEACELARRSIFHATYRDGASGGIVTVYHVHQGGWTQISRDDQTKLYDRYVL

Homo sapiens = species on record: Homo sapiens; assay: To identify inhibition of the IFN signalling (Jak-Stat) pathway via expression of an eGFP reporter gene under the control of an IFN-stimulated response element (ISRE) containing MxA promoter.; assay type: functional; settings: 30 µM
[7] = biological target: T4, Tyrosyl-tRNA synthetase, putative (Trypanosoma cruzi (strain CL Brener)) (UniProt Q4DSP6); assay: Trypanosoma cruzi tyrosyl tRNA synthetase (TcYRS) _High Tyrosine SOP; assay type: functional; settings: 30 µM; further: in the data most compounds retested in dose-response had high values
T4 sequence (whole entry): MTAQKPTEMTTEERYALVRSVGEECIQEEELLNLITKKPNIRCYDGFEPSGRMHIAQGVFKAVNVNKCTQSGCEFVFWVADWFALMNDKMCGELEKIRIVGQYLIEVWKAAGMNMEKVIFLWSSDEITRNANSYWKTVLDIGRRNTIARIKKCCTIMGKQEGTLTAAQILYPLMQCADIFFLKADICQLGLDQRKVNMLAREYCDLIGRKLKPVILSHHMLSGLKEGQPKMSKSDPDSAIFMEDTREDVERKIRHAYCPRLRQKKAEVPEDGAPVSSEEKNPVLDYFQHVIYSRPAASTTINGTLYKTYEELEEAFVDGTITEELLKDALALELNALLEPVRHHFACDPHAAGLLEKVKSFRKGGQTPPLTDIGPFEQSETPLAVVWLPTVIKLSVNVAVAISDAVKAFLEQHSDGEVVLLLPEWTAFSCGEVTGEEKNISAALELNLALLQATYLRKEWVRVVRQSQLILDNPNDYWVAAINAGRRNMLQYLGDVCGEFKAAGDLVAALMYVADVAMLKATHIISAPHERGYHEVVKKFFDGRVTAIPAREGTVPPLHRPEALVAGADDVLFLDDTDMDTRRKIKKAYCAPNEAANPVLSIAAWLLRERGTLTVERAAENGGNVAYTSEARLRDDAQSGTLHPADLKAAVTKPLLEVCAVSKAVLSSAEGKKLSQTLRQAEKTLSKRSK

[8] = biological target: T4, Tyrosyl-tRNA synthetase, putative (Trypanosoma cruzi (strain CL Brener)); assay: Trypanosoma cruzi tyrosyl tRNA synthetase (TcYRS) SOP; assay type: functional; settings: 30 µM
[9] = biological target: Chromo domain-containing protein 1 (Saccharomyces cerevisiae (strain ATCC 204508 / S288c) (Baker's yeast)) (UniProt P32657); assay: ScCHD-1 Enzyme Inhibition Assay; assay type: functional; settings: 30 µM; further: in the data most compounds retested in dose-response had high values
Chain of Chromo domain-containing protein 1 (Saccharomyces cerevisiae (strain ATCC 204508 / S288c) (Baker's yeast)) (P32657 whole entry, the tested form may be a part): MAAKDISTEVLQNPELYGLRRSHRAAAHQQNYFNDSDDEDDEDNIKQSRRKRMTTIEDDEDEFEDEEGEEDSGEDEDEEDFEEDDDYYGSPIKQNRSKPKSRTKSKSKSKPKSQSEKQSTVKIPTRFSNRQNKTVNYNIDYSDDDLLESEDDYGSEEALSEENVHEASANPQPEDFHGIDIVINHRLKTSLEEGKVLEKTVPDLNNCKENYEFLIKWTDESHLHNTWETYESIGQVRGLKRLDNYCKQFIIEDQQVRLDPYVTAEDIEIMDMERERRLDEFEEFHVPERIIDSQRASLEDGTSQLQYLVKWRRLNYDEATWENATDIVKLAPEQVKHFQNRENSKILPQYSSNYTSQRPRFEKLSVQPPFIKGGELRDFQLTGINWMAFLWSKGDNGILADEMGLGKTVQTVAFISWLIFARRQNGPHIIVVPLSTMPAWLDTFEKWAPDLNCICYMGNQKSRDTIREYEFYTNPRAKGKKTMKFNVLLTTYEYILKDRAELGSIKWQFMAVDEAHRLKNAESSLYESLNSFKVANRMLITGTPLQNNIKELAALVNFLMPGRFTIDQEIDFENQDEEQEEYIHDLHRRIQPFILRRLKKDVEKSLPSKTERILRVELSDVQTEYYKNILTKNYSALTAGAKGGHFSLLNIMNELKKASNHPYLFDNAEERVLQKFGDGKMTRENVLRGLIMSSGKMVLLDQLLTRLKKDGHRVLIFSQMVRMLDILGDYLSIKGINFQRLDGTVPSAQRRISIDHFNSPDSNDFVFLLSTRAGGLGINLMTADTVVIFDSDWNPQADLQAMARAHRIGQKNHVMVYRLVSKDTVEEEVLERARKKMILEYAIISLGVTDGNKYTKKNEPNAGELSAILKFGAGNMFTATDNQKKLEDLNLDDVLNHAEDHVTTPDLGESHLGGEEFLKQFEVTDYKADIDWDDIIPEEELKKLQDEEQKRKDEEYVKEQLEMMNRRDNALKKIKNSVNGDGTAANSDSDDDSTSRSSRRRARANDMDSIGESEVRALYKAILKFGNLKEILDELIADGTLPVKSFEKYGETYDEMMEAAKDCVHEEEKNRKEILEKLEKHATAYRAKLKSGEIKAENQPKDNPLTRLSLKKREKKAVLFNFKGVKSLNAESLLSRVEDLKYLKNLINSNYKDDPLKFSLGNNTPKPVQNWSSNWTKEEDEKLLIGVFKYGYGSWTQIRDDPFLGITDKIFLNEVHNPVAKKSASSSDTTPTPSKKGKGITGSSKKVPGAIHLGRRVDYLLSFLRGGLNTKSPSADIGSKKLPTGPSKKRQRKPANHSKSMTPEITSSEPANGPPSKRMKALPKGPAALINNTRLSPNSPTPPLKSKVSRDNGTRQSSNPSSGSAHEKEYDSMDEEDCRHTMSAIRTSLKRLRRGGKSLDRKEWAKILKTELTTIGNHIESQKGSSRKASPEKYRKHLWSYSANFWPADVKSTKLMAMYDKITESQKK

Chain of Sialic acid-binding Ig-like lectin 9 (Homo sapiens) (Q9Y336 whole entry): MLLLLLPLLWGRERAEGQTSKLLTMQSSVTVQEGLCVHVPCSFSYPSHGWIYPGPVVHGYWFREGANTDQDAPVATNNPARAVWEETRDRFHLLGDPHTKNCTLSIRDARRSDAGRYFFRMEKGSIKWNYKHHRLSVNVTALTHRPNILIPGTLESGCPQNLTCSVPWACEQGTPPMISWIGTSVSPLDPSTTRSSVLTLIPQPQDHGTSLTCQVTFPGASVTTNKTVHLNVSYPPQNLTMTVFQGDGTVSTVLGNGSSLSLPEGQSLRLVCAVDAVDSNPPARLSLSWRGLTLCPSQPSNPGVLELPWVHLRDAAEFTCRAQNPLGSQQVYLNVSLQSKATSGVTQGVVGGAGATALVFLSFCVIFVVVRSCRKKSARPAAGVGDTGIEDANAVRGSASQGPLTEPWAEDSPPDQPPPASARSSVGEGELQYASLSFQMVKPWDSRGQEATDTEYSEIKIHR
Chain of Protein translocase subunit SecA (Escherichia coli (strain K12)) (P10408 whole entry): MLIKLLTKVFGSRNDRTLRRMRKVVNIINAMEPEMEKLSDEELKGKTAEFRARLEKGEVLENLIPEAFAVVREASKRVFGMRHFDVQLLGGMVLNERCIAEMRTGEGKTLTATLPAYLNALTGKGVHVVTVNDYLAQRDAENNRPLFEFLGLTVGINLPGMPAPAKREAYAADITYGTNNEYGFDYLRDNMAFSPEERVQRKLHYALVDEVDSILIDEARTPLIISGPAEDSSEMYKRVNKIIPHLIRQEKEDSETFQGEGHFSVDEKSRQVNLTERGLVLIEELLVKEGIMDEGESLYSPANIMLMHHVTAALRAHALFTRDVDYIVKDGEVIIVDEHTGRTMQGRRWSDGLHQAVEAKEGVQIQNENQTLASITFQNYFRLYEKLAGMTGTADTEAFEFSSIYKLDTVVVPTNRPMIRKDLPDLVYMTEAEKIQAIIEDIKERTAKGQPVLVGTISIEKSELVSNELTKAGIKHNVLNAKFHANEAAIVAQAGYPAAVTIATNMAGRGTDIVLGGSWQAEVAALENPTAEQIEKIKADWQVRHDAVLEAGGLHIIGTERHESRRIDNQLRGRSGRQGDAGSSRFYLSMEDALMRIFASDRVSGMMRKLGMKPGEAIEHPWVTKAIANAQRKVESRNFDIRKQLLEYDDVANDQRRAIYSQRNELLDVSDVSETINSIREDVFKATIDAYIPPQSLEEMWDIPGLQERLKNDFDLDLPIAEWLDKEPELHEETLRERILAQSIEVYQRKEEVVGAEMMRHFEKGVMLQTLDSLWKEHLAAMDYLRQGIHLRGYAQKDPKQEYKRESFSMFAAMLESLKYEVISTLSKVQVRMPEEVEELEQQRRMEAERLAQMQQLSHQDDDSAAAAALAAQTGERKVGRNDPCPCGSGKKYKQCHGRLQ

## CC1=Nc2c(c(=O)[nH]n2C(C)C)C(c2cccs2)S1 (stereo not drawn)
[1]
  Percent Effect: -7.07%
[2]
  Percent Effect: -1.33%
[3]
  Percent Effect: 2.48%
[4]
  Percent Effect: 1.91%
Trypanosoma cruzi
  Percent Effect: 0.197%
[5]
  Percent Effect: -3.7%
[6]
  Percent Effect: 9.8%
Homo sapiens
  Percent Effect: 11.9%
[7]
  Percent Effect: 19.1%
[8]
  Percent Effect: 25.6%
[9]
  Percent Effect: -2.82%

## CN(C)S(=O)(=O)N1CCC(Oc2cnccn2)CC1
[1]
  Percent Effect: -5.97%
[2]
  Percent Effect: 13%
[3]
  Percent Effect: -2.04%
[4]
  Percent Effect: 3.81%
Trypanosoma cruzi
  Percent Effect: 1.28%
[5]
  Percent Effect: -1.94%
[6]
  Percent Effect: 20.2%
Homo sapiens
  Percent Effect: 6.27%
[7]
  Percent Effect: 4.23%
[8]
  Percent Effect: 14.1%
[9]
  Percent Effect: -9.34%

## Nc1nc(CN2CCCC(Cn3cncn3)C2)nc2ccccc12 (stereo not drawn)
[1]
  Percent Effect: 1.55%
[2]
  Percent Effect: -2.7%
[3]
  Percent Effect: -3.95%
[4]
  Percent Effect: 9.62%
Trypanosoma cruzi
  Percent Effect: 3.06%
[5]
  Percent Effect: -2.03%
[6]
  Percent Effect: -5.92%
Homo sapiens
  Percent Effect: 3.26%
[7]
  Percent Effect: 4.95%
[8]
  Percent Effect: 6.1%
[9]
  Percent Effect: 1.99%

## Cc1ccc(C(=O)Nc2cc(C(C)C)n[nH]2)cn1
[1]
  Percent Effect: -6.49%
[2]
  Percent Effect: 5.2%
[3]
  Percent Effect: 97.8%
[4]
  Percent Effect: 4.24%
Trypanosoma cruzi
  Percent Effect: -5.06%
[5]
  Percent Effect: 3.56%
[6]
  Percent Effect: 10.3%
Homo sapiens
  Percent Effect: 75.7%
[7]
  Percent Effect: 3.88%
[8]
  Percent Effect: 9.76%
[9]
  Percent Effect: -5.01%

## Cc1noc(C)c1CNC(=O)c1ccc(NC2CC2)nc1
[1]
  Percent Effect: -5.61%
[2]
  Percent Effect: 5.26%
[3]
  Percent Effect: -12.2%
[4]
  Percent Effect: 12.7%
Trypanosoma cruzi
  Percent Effect: 7.94%
[5]
  Percent Effect: -2.52%
[6]
  Percent Effect: -0.0846%
Homo sapiens
  Percent Effect: 3.38%
[7]
  Percent Effect: 7.39%
[8]
  Percent Effect: 25.9%
[9]
  Percent Effect: -5.7%

## CCc1nc(CN2CCN(c3ncnc4cc(F)ccc34)CC2)no1
[1]
  Percent Effect: -8.93%
[2]
  Percent Effect: 0%
[3]
  Percent Effect: -0.509%
[4]
  Percent Effect: 2.81%
Trypanosoma cruzi
  Percent Effect: -3.44%
[5]
  Percent Effect: 0%
[6]
  Percent Effect: 9.65%
Homo sapiens
  Percent Effect: 75.3%
[7]
  Percent Effect: -3.23%
[8]
  Percent Effect: -6.17%
[9]
  Percent Effect: 1.03%

## CCC(CC)C(CNC(=O)Nc1ccc(C)cc1)N1CCOCC1 (stereo not drawn)
[1]
  Percent Effect: -3.76%
[2]
  Percent Effect: 22.8%
[3]
  Percent Effect: -8.69%
[4]
  Percent Effect: -4.59%
Trypanosoma cruzi
  Percent Effect: 4.63%
[5]
  Percent Effect: -0.76%
[6]
  Percent Effect: 3.52%
Homo sapiens
  Percent Effect: 5.24%
[7]
  Percent Effect: -25.1%
[8]
  Percent Effect: 21.5%
[9]
  Percent Effect: -8.39%

## CCN(CC)c1ccc(NS(=O)(=O)c2cnn(C)c2)cn1
[1]
  Percent Effect: -1.96%
[2]
  Percent Effect: 16.4%
[3]
  Percent Effect: -5.27%
[4]
  Percent Effect: 6.69%
Trypanosoma cruzi
  Percent Effect: 8.33%
[5]
  Percent Effect: -6.39%
[6]
  Percent Effect: 8.48%
Homo sapiens
  Percent Effect: 0.142%
[7]
  Percent Effect: 6.25%
[8]
  Percent Effect: 13.6%
[9]
  Percent Effect: -5.08%
